From PubChem BioAssay AID720650 (Broad Institute, 2013)
A number with no mark means an inactive call. Calls of active or inactive are those of the source. The rule behind the calls is not given here.

Experiment: Biochemical counterscreen for C difficile toxins, absence of UDPG, inhibitor dose response (AID 720650)
Conditions: series mostly up to 19.5 µM

| Structure (SMILES) | AC50 |
| --- | --- |
| CC(C)c1cc(CN2CCN(Cc3ccc(F)c(F)c3)C(CCO)C2)[nH]n1 (stereo not drawn) | inactive |
| COc1ccc(C2=NS(=O)(=O)N(C)C(C(=O)N3CCOCC3)=C2)cc1 | inactive |
| Cc1ccc(C(=O)Nc2ncc([N+](=O)[O-])s2)cc1 | > 39 µM |
| Cc1ccc(C(=O)NCCn2cc(SCC(=O)Nc3cc(C)on3)c3ccccc32)cc1 | inactive |
| CC(OC(=O)C1=COCCO1)C(=O)c1ccc(Br)cc1 (stereo not drawn) | inactive |
| O=C(C[C@@H]1CC[C@@H]2[C@H](COC[C@@H](O)CN2C(=O)c2ccccn2)O1)NC1CCC1 | inactive |
| Cc1cc(N/N=C/c2ccncc2)nc2ccccc12 | inactive |
| CNC(=S)N/N=C/c1c(C(=O)OC)cnn1-c1ccc(F)cc1F | inactive |
| Cc1ccc(S(=O)(=O)Oc2cccc(/C=N/n3cnnc3)c2)cc1 | > 39 µM |
| Cc1ccc(Oc2c(CO)c(-c3ccccc3)nn2C)cc1 | inactive |
| Cc1ccc(S(=O)(=O)/N=C(/Nc2cccc(O)c2)c2ccccc2)cc1 | inactive |
| O=C(NNc1nc2c(F)cc(F)cc2s1)C1COc2ccccc2O1 (stereo not drawn) | 0.699 µM (active) |
| O=C(COc1cccc(C(F)(F)F)c1)N1CCN(c2ccc(O)cc2)CC1 | inactive |
| O=C(CSc1cccc2cccnc12)N/N=C/c1ccc(O)cc1 | 11.1 µM (active) |
| Cc1cc(C)nc(SCC(=O)c2ccc(O)c(O)c2)n1 | inactive |
| CC(=O)Nc1ccc(NC(=O)[C@@H]2CCCN2S(=O)(=O)c2ccc3c(c2)OCCO3)cc1 | inactive |
| C[C@H]1CN([C@@H](C)CO)C(=O)c2c(c3ccccc3n2C)-c2ccccc2CO[C@H]1CN(C)C | inactive |
| CCOc1ccc(C(CC(=O)O)NC(=O)C23CC4CC(CC(C4)C2)C3)cc1OC (stereo not drawn) | inactive |
| Cc1nn2cc(-c3cccc(Cl)c3)cnc2c1Br | inactive |

| Structure (SMILES) | AC50 |
| --- | --- |
| CN(C)c1ccc(C(=S)N2CCN(C(=S)Nc3ccc(Cl)cc3)CC2)cc1 | inactive |
| COc1ccc(-c2cn3cc(C)ccc3n2)cc1F | > 39 µM |
| CC(C)(C)c1cc(Cl)c(O)c(NC(=S)NC(=O)c2cccnc2)c1 | inactive |
| COc1cc(/C=N/Nc2ccccn2)ccc1O | > 39 µM |
| Cc1cc(C)c(C)c(S(=O)(=O)N2CCCCC2C(=O)O)c1C (stereo not drawn) | > 39 µM |
| CC(C)(C)OCC(O)CN1CCN(C(=O)c2ccccc2)CC1 (stereo not drawn) | inactive |
| CN(C)CCNC(=O)c1cc2c(s1)-c1ccc(Cl)cc1SC2 | > 39 µM |
| Cc1nc2ccccc2nc1OCC(=O)Nc1ccc(F)cc1 | inactive |
| Nc1ccccc1-c1nc2ccncc2[nH]1 | inactive |
| O=C(C[C@H]1C[C@H]2c3cc(NC(=O)c4ccc5c(c4)OCO5)ccc3O[C@H]2[C@H](CO)O1)NCc1cccc(F)c1 | inactive |
| Cc1ccc(C(=O)NC(=O)OCCn2c(C)cnc2[N+](=O)[O-])cc1 | inactive |
| O=C(CCNC(=O)c1ccccc1Cl)N/N=C\c1ccc(O)cc1 | 15.8 µM (active) |
| Cc1nn(CCOc2ccccc2)c(=O)n1-c1ccc(Cl)cc1 | inactive |
| CCNC(=O)C[C@H]1CC[C@@H]2[C@@H](COc3ccc(NC(=O)c4cccc(OC)c4)cc3C(=O)N2C)O1 | > 39 µM |
| NC(=O)c1ccc(NC(=O)CSc2nnc(C3CC3)n2C2CC2)cc1 | inactive |
| COc1cc(C(=O)Nc2scc(-c3ccccc3)c2C(=O)O)cc(OC)c1OC | 13.9 µM (active) |
| Cc1c(CNC(=O)c2c([N+](=O)[O-])cnn2C)cnn1C | inactive |
| COCc1c(Br)c(C)nc(OCC(=O)N/N=C/c2ccc(C)o2)c1C#N | inactive |
| O=C(C[C@@H]1CC[C@@H]2[C@H](COC[C@@H](O)CN2C(=O)Nc2ccc(Cl)c(Cl)c2)O1)NCc1ccncc1 | inactive |
